Reference: publication PMC5540273 (PLoS ONE, 2017)

Columns and labels:
Details in all cases: concentration: 1 μM,replicates: in singlicate; n = 1
[1] = test system: T1, RSK4(Kin.Dom.1-N-terminal)
T1 construct: gene RPS6KA6

[2] = test system: T2, RSK4(Kin.Dom.2-C-terminal)
T2 construct: gene RPS6KA6

[3] = test system: S6K1
[4] = test system: SBK1
[5] = test system: SGK2
[6] = test system: SGK3
[7] = test system: SGK
[8] = test system: SIK2
[9] = test system: SIK
[10] = test system: SLK
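Note: KINOMEscan kinase panel screen.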

Compound	%Inh [1] [%]	%Inh [2] [%]	%Inh [3] [%]	%Inh [4] [%]	%Inh [5] [%]	%Inh [6] [%]	%Inh [7] [%]	%Inh [8] [%]	%Inh [9] [%]	%Inh [10] [%]
O=c1[nH]cc(-c2ccc(O)cc2)c2sc(-c3ccncc3)cc12 [GSK1033723]	0	15	0	9	0	2	0	0	0	1
C[C@@H](Oc1cc(-n2cnc3cc(-c4cnn(C)c4)ccc32)sc1C(N)=O)c1ccccc1Cl [GSK580432]	37	7	0	13	5	0	0	74	65	99.7
C[C@@H]1CNc2c(sc3ccc4nc(-c5ccncc5)ccc4c23)C(=O)N1	38	21	0	30	0	18	0	0	5	1
Cl.Nc1n[nH]c2cc(-c3ccccn3)ccc12 [GSK2189892]	3	0	0	28	0	0	0	0	0	14
COC(=O)Nc1nc2cc(Oc3ccc(NC(=O)Nc4cc(C(F)(F)F)ccc4Cl)cc3)ccc2[nH]1.Cl [GW697465]	0	25	23	1	0	0	2	0	0	63
COc1cc(Nc2nccc(N3CCC(NC(=O)c4cccc(C#N)c4)C3)n2)cc(OC)c1OC (stereo not shown) [GSK1379751]	0	9	0	22	2	0	3	0	0	1
CCNCC(Cc1ccccc1)NC(=O)c1cc(Br)c(-c2ccnc3[nH]ccc23)s1.Cl.Cl (stereo not shown) [GSK1383280]	33	18	67	70	9	82	65	0	0	0
